PubChem BioAssay AID1159580 (chemical genetic matrix, 2015)
Where “and” joins values, the source holds several entries; their conditions need not be identical. Equal entries are not always repeated. About 2,000 (36%) of roughly 5,500 compounds were called active. Another 18% or so got no clear call; they are omitted. Rule as the data show it: active = normalized growth mostly below about 0.91 (no sharp cut-off); inconclusive = no clear call, values can overlap the other calls; inactive = mostly above about 0.92. Some of the results follow.

Assay: chemical genetic growth profiling, strain panel (AID 1159580);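 also: tested at 20 µM; growth read once vehicle control cultures reached saturation at 30 °C; 1 = growth at the plate median or of vehicle wells; lower values mean less growth of the strain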
Settings: S. cerevisiae deletion strains, growth OD

Measured: normalized growth

COc1cc([C@@H]2c3cc4c(cc3C(OC3O[C@@H]5COC(C)O[C@H]5[C@H](O)[C@H]3O)C3COC(=O)[C@@H]32)OCO4)cc(OC)c1O (some centres undefined)
inactive: locus YAL021C, strain ccr4, active compounds read low 1.03 | locus YAL026C, strain drs2, active compounds read low 1.05 | locus YAL030W, strain snc1, active compounds read low 1.05 | locus YBL061C, strain skt5, active compounds read low 1.02 | locus YBR009C, strain hhf1, active compounds read low 1.01 | locus YBR021W, strain FUR4, active compounds read low 0.961 | locus YBR023C, strain chs3, active compounds read low 1.03 | locus YBR171W, strain sec66, active compounds read low 1.07 | locus YBR229C, strain ROT2, active compounds read low 1.01 | locus YBR231C, strain swc5, active compounds read low 1.03 | locus YBR279W, strain paf1, active compounds read low 1.02 | locus YCL011C, strain gbp2, active compounds read low 1.04 | locus YCL016C, strain dcc1, active compounds read low 1.02 | locus YCL029C, strain bik1, active compounds read low 0.989 | locus YCL069W, strain vba3, active compounds read low 1.05 | locus YCR088W, strain abp1, active compounds read low 1.04 | locus YDL005C, strain med2, active compounds read low 1.02 | locus YDL035C, strain GPR1, active compounds read low 0.996 | locus YDL040C, strain nat1, active compounds read low 1.03 | locus YDL074C, strain BRE1, active compounds read low 0.947 | locus YDL101C, strain DUN1, active compounds read low 1 | locus YDL134C, strain PPH21, active compounds read low 1.01 | locus YDL185W, strain tfp1, active compounds read low 0.979 | locus YDL192W, strain arf1, active compounds read low 0.991 | locus YDR001C, strain nth1, active compounds read low 1.02 | locus YDR069C, strain doa4, active compounds read low 1.04 | locus YDR101C, strain arx1, active compounds read low 0.981 | locus YDR137W, strain rgp1, active compounds read low 1.06 | locus YDR159W, strain sac3, active compounds read low 0.987 | locus YDR162C, strain NBP2, active compounds read low 1.03 | locus YDR195W, strain ref2 1.03 | locus YDR297W, strain sur2, active compounds read low 1.02 | locus YDR318W, strain mcm21, active compounds read low 1.01 | locus YDR334W, strain swr1, active compounds read low 1.06 | locus YDR335W, strain msn5, active compounds read low 1.05 | locus YDR388W, active compounds read low 1 | locus YDR392W, strain spt3, active compounds read low 0.948 | locus YDR502C, strain sam2, active compounds read low 0.974 | locus YEL003W, strain gim4, active compounds read low 1.04 | locus YEL037C, strain rad23, active compounds read low 1.05 | locus YEL061C, strain CIN8 (second series), active compounds read low 1.03 | locus YEL061C, strain CIN8, active compounds read low 1.01 | locus YER015W, strain faa2, active compounds read low 1.03 | locus YER016W, strain bim1, active compounds read low 1.03 | locus YER110C, active compounds read low 0.993 | locus YER111C, strain swi4, active compounds read low 1.03 | locus YER155C, strain BEM2 (second series), active compounds read low 1.05 | locus YER155C, strain BEM2, active compounds read low 0.981 | locus YER167W, strain BCK2, active compounds read low 0.998 | locus YFR010W, strain ubp6, active compounds read low 1.02 | locus YGL078C, strain dbp3, active compounds read low 0.976 | locus YGL086W, strain mad1, active compounds read low 0.965 | locus YGL167C, strain pmr1, active compounds read low 1.05 | locus YGL173C, strain kem1, active compounds read low 1.02 | locus YGL227W, strain vid30, active compounds read low 1.03 | locus YGL240W, strain doc1, active compounds read low 0.994 | locus YGL248W, strain PDE1, active compounds read low 1.01 | locus YGL253W, strain hxk2, active compounds read low 1.05 | locus YGR078C, strain PAC10, active compounds read low 1.01 | locus YGR135W, strain pre9, active compounds read low 1.02 | locus YGR252W, strain gcn5, active compounds read low 1.02 | locus YHR013C, strain ard1, active compounds read low 1.04 | locus YHR027C, strain rpn1, active compounds read low 1.01 | locus YHR030C, strain SLT2, active compounds read low 0.998 and 1.06 | locus YHR079C, strain IRE1 (second series), active compounds read low 0.992 | locus YHR079C, strain IRE1, active compounds read low 1.12 | locus YHR094C, strain hxt1, active compounds read low 0.995 | locus YHR129C, strain ARP1, active compounds read low 0.998 | locus YHR142W, strain chs7, active compounds read low 1.06 | locus YHR200W, strain rpn10, active compounds read low 1 | locus YIL066C, strain RNR3, active compounds read low 0.997 | locus YIL073C, strain SPO22, active compounds read low 0.958 | locus YIL125W, strain kgd1, active compounds read low 0.997 | locus YIR030C, strain dcg1, active compounds read low 0.995 | locus YJL092W, strain hpr5, active compounds read low 1.04 | locus YJL095W, strain BCK1 (second series), active compounds read low 1.03 | locus YJL095W, strain BCK1, active compounds read low 1.03 and 1.06 | locus YJL115W, strain asf1, active compounds read low 1.04 | locus YJL129C, strain trk1, active compounds read low 1.05 | locus YJL134W, strain LCB3, active compounds read low 0.998 | locus YJL154C, strain vps35, active compounds read low 1.02 | locus YJL164C, strain tpk1, active compounds read low 1.05 | locus YJL166W, strain qcr8, active compounds read low 1.02 | locus YJL168C, strain set2, active compounds read low 0.998 | locus YJL187C, strain SWE1 (second series), active compounds read low 1 | locus YJR043C, strain POL32, active compounds read low 0.992 | locus YJR066W, strain TOR1, active compounds read low 0.995 | locus YKL009W, strain mrt4, active compounds read low 1.06 | locus YKL068W, active compounds read low 0.995 | locus YKL085W, strain MDH1 (second series), active compounds read low 1.01 | locus YKL085W, strain MDH1, active compounds read low 1.01 | locus YKL160W, strain elf1, active compounds read low 1.02 | locus YKL190W, strain CNB1, active compounds read low 1.02 | locus YKR001C, strain vps1, active compounds read low 1.01 | locus YKR026C, strain gcn3, active compounds read low 1.04 | locus YKR091W, strain srl3, active compounds read low 1.03 | locus YLL001W, strain dnm1, active compounds read low 1.04 | locus YLL026W, active compounds read low 1.04 | locus YLL041C, strain sdh2, active compounds read low 1.02 | locus YLR027C, strain aat2, active compounds read low 1.05 | locus YLR039C, strain RIC1, active compounds read low 1.01 | locus YLR058C, strain SHM2, active compounds read low 1.02 | locus YLR102C, strain apc9, active compounds read low 0.999 | locus YLR113W, strain HOG1, active compounds read low 1.06 | locus YLR221C, strain rsa3, active compounds read low 1.04 | locus YLR258W, strain gsy2, active compounds read low 1.03 | locus YLR262C, strain YPT6 (second series), active compounds read low 1.05 | locus YLR262C, strain YPT6, active compounds read low 1.01 | locus YLR268W, strain sec22, active compounds read low 0.957 | locus YLR320W, strain mms22, active compounds read low 1 | locus YLR330W, strain CHS5, active compounds read low 1.02 | locus YLR342W, strain FKS1 (second series), active compounds read low 1.01 | locus YLR342W, strain FKS1, active compounds read low 1.02 | locus YLR357W, strain rsc2, active compounds read low 1.04 | locus YLR370C, strain arc18, active compounds read low 1.04 | locus YLR371W, strain rom2, active compounds read low 0.979 | locus YLR384C, strain iki3, active compounds read low 1.02 | locus YLR418C, strain cdc73, active compounds read low 0.998 | locus YML016C, strain PPZ1, active compounds read low 0.999 | locus YML032C, strain rad52, active compounds read low 0.982 | locus YML120C, strain ndi1, active compounds read low 1.03 | locus YML124C, strain tub3, active compounds read low 0.996 | locus YMR058W, strain fet3, active compounds read low 1.02 | locus YMR078C, strain ctf18, active compounds read low 0.996 | locus YMR125W, strain sto1, active compounds read low 1.07 | locus YMR129W, active compounds read low 1.04 | locus YMR205C, strain PFK2, active compounds read low 1.02 | locus YMR223W, strain ubp8, active compounds read low 1 | locus YMR231W, strain pep5, active compounds read low 1.03 | locus YMR307W, strain GAS1, active compounds read low 1.06 | locus YNL067W, strain RPL9B, active compounds read low 1.01 | locus YNL071W, strain lat1, active compounds read low 1.04 | locus YNL153C, strain GIM3, active compounds read low 1.02 | locus YNL183C, strain NPR1, active compounds read low 0.995 | locus YNL209W, strain ssb2, active compounds read low 1.03 | locus YNL233W, strain BNI4, active compounds read low 0.991 | locus YNL248C, strain rpa49, active compounds read low 1.02 | locus YNL250W, strain rad50, active compounds read low 0.96 | locus YNL271C, strain bni1, active compounds read low 0.984 | locus YNL298W, strain CLA4, active compounds read low 0.994 | locus YNL307C, strain MCK1, active compounds read low 0.996 | locus YNL322C, strain KRE1 (second series), active compounds read low 1.03 | locus YNL322C, strain KRE1, active compounds read low 1.01 | locus YNR049C, strain mso1, active compounds read low 1.03 | locus YNR052C, strain pop2, active compounds read low 0.985 | locus YOL012C, strain htz1 0.834 | locus YOL147C, strain pex11, active compounds read low 1 | locus YOR001W, strain rrp6, active compounds read low 1.03 | locus YOR061W, strain CKA2, active compounds read low 0.996 | locus YOR069W, strain VPS5, active compounds read low 0.991 | locus YOR070C, strain gyp1, active compounds read low 1.04 | locus YOR080W, strain dia2, active compounds read low 1.02 | locus YOR083W, strain WHI5, active compounds read low 0.979 | locus YOR106W, strain vam3, active compounds read low 1.04 | locus YOR136W, strain idh2, active compounds read low 0.971 | locus YOR144C, strain elg1, active compounds read low 0.998 | locus YOR184W, strain ser1, active compounds read low 1 | locus YOR231W, strain MKK1, active compounds read low 1.05 | locus YOR265W, strain rbl2, active compounds read low 1.01 | locus YOR270C, strain vph1, active compounds read low 1.15 | locus YOR290C, strain snf2, active compounds read low 1.04 | locus YOR316C, strain cot1, active compounds read low 0.997 | locus YPL051W, strain arl3, active compounds read low 1.04 | locus YPL055C, strain LGE1, active compounds read low 1.01 | locus YPL078C, strain atp4, active compounds read low 1.04 | locus YPL106C, strain sse1, active compounds read low 1.07 | locus YPL240C, strain hsp82, active compounds read low 1.02 | locus YPL241C, strain CIN2, active compounds read low 1.01 | locus YPL256C, strain CLN2, active compounds read low 1.08 | locus YPR119W, strain clb2, active compounds read low 0.998 | locus YPR141C, strain kar3, active compounds read low 0.99 | locus YPR163C, strain tif3, active compounds read low 0.985 | locus YPR167C, strain met16, active compounds read low 1.01 | strain wtn01, active compounds read low 0.97
